Our source for the growth values is PubChem BioAssay (NCI).

Some test systems named below: NCI-H23 lung; NCI-H226 lung; NCI-H322M lung; HOP-62 NSCLC; NCI-H460 lung; HOP-92 NSCLC; NCI-H522 lung; A549/ATCC NSCLC; 786-0 renal; COLO 205 colon.
Holding throughout (test): NCI-60 one-dose screen, 48 h (100 = growth as untreated, 0 = no growth, -100 = all killed)
Holding throughout (conditions): 10 µM unless noted

Each structure is given as a SMILES string. The panel holds about 83,000 compounds, 20% with a hit somewhere; the sample as a whole holds those more often.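 Note: values are percent growth. 100 is the growth of untreated cells, values between 100 and 0 indicate rising inhibition; between -100 and 0 indicates cell death.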 Unmarked numbers belong to inactive results. Active and inactive are the calls of the source. How the source made its calls: active means growth percent below 10; inactive means the rest.

As to `CC1OC(O[C@H]2/C=C/C=C/C=C/C=C/C=C/C=C/C=C/[C@H](C)[C@@H](O)[C@@H](C)[C@H](C)OC(=O)CC(O)CC(O)CCC(O)C(O)CC(O)C[C@]3(O)C[C@H](O)C(C(=O)O)C(C2)O3)C(O)[C@H](N)C1O` (stereo not given in full), the growth with NCI-H23 lung is -29.7% (active); in the test with NCI-H226 lung it was -9.69% (active); with NCI-H322M lung it was 20%; with HOP-62 NSCLC it was -82.5% (active); in the test with NCI-H460 lung, -55.5% (active); in the test on HOP-92 NSCLC, 18.6%. Besides, the growth is 16.2% in the test with NCI-H522 lung, -89.9% (active) in the test on A549/ATCC NSCLC, -80% (active) in the test with 786-0 renal and 38.5% in the test with COLO 205 colon.
Regarding `CCOC(=O)c1c(/C=C/C(=O)O)nc2ccccc2c1/C=C/c1ccccc1`, the growth with NCI-H23 lung is 50.3%; in the test on NCI-H226 lung it was 53.8%; with NCI-H322M lung it was 72.7%; in the test with HOP-62 NSCLC, 63.3%; in the test with NCI-H460 lung, 28.5%; in the test with HOP-92 NSCLC, 60.1%. Moreover, the growth with NCI-H522 lung was 40.9%; in the test on A549/ATCC NSCLC, 70.7%; with 786-0 renal, 54.9%; with COLO 205 colon, 84%.
For the molecule `O=c1[nH]ccc2nc(N3CCC(O)CC3)nc(Nc3ccc(N4CCOCC4)cc3)c12`, the growth was 58.2% with NCI-H23 lung; 45.7% with NCI-H226 lung; 83.7% in the test with NCI-H322M lung; 97.2% with HOP-62 NSCLC; 36.2% with NCI-H460 lung; 2.14% (active) in the test with HOP-92 NSCLC. Moreover, the growth with NCI-H522 lung is 75.1%; in the test on A549/ATCC NSCLC it was 29.8%; in the test with 786-0 renal, 77.2%; with COLO 205 colon, -1.79% (active).
With `O=Cc1ccc(O)c2ncccc12`, the growth in the test with NCI-H23 lung is 29.2%; in the test on NCI-H226 lung, 116%; with NCI-H322M lung, 97.1%; with HOP-62 NSCLC it was 44.6%; with NCI-H460 lung, 30.1%; with HOP-92 NSCLC, 43.5%. The growth with NCI-H522 lung is 51.8%; with A549/ATCC NSCLC, 100%; in the test with 786-0 renal, 89.3%; in the test on COLO 205 colon, 17.8%.
On to `Cc1c(Cl)cc(-n2c(=O)c3ccccc3c3ccccc3c2=O)cc1Cl`, for which the growth in the test with NCI-H23 lung is 97.6%; in the test on NCI-H226 lung, 108%; in the test on NCI-H322M lung, 87.3%; in the test on HOP-62 NSCLC, 92.6%; with NCI-H460 lung, 111%; with HOP-92 NSCLC, 98.4%. In addition, the growth in the test with NCI-H522 lung is 98.7%; with A549/ATCC NSCLC it was 102%; with 786-0 renal it was 98.6%; in the test with COLO 205 colon, 98.2%.
`N#Cc1nc(C#N)c(Sc2ccccc2)c(Sc2ccccc2)c1Sc1ccccc1`: the growth in the test with NCI-H23 lung is -42.1% (active); in the test on NCI-H226 lung, 3.05% (active); in the test on NCI-H322M lung it was 23.9%; with HOP-62 NSCLC it was -46% (active); in the test on NCI-H460 lung it was -44.7% (active); in the test with HOP-92 NSCLC it was -31.7% (active). The growth with NCI-H522 lung is -67.2% (active); with A549/ATCC NSCLC it was 3.65% (active); in the test with 786-0 renal, -55.9% (active); in the test on COLO 205 colon it was -88.2% (active).
On to `COC(=O)[C@]12CC[C@@H](C)[C@H](C)[C@@H]1C1=CC[C@@H]3[C@@]4(C)C(C=O)=C[C@@](C)(COC(C)=O)[C@@H]4C(=O)C[C@@]3(C)[C@]1(C)CC2`, for which the growth in the test on NCI-H23 lung is 34.2%; in the test on NCI-H226 lung, 38.7%; in the test with NCI-H322M lung, 77.2%; in the test with HOP-62 NSCLC, 50.1%; in the test on NCI-H460 lung it was 18.8%; with HOP-92 NSCLC, 47.7%. For the same molecule, the growth was 12.9% with NCI-H522 lung, 14.2% in the test on A549/ATCC NSCLC, 37.3% in the test with 786-0 renal and -9.64% (active) in the test on COLO 205 colon.
For `Cc1cc(O)c(C2=NN(c3ccc(S(N)(=O)=O)cc3)C(c3ccccc3Cl)C2)cc1Cl` (stereo not given), the growth is 2.15% (active) in the test with NCI-H23 lung; 38.7% in the test with NCI-H226 lung; 48.3% in the test with NCI-H322M lung; -6.9% (active) with HOP-62 NSCLC; -36.2% (active) with NCI-H460 lung; 38.5% with HOP-92 NSCLC. The growth with NCI-H522 lung is -56.1% (active); with A549/ATCC NSCLC, 13%; with 786-0 renal it was -66.3% (active); in the test on COLO 205 colon, -92.1% (active).
`c1ccc(Nc2nc(-c3ccccn3)cs2)nc1`: the growth in the test on NCI-H23 lung is 19.1%; with NCI-H226 lung, -9.64% (active); in the test with NCI-H322M lung, 27.1%; with HOP-62 NSCLC, 16.4%; in the test with NCI-H460 lung, -9.3% (active); with HOP-92 NSCLC, 63.6%. Moreover, the growth is 26.3% in the test on NCI-H522 lung, 11.2% with A549/ATCC NSCLC, -2.41% (active) in the test on 786-0 renal and 11.5% in the test on COLO 205 colon.
Take `CC(C)(C)c1ccc(/C=C/C(=O)Nc2ccc(O)cc2)cc1`: the growth was 80.9% in the test on NCI-H23 lung; 65% in the test with NCI-H226 lung; 78% in the test with NCI-H322M lung; 52.2% in the test with HOP-62 NSCLC; 46.9% with NCI-H460 lung; 106% in the test with HOP-92 NSCLC. Besides, the growth in the test on NCI-H522 lung was 26.4%; with A549/ATCC NSCLC, 64.6%; in the test on 786-0 renal, 69.1%; with COLO 205 colon, 73.6%.
For `COc1c(CCC[P+](c2ccccc2)(c2ccccc2)c2ccccc2)cc2c(c1OC)OCO2`, the growth in the test with NCI-H23 lung was 2.87% (active); with NCI-H226 lung it was 27%; with NCI-H322M lung, 45.4%; in the test with HOP-62 NSCLC it was 15.1%; with NCI-H460 lung it was 5.26% (active); in the test with HOP-92 NSCLC, -4.16% (active). Further, the growth was -11.8% (active) in the test on NCI-H522 lung, 40% in the test on A549/ATCC NSCLC, 21.8% in the test with 786-0 renal and -55.6% (active) in the test on COLO 205 colon.
On to `O=C(c1ccc(Nc2nccc(NCCCCNc3ccnc4cc(Cl)ccc34)n2)cc1)N1CCCCC1`, for which the growth is 45.3% in the test with NCI-H23 lung; 91.3% in the test on NCI-H226 lung; 51.3% in the test with NCI-H322M lung; 69.7% with HOP-62 NSCLC; 12.9% in the test on NCI-H460 lung; 59.2% in the test with HOP-92 NSCLC. Moreover, the growth is 33.2% with NCI-H522 lung, 25.8% with A549/ATCC NSCLC, 0.767% (active) in the test on 786-0 renal and -58.6% (active) in the test on COLO 205 colon.
For `c1coc(-c2c3ccc(=[N+]4CCCCC4)cc-3oc3cc(N4CCCCC4)ccc23)c1`, the growth in the test on NCI-H23 lung is -84.6% (active); in the test with NCI-H226 lung it was -86.1% (active); in the test on NCI-H322M lung it was -85.1% (active); with HOP-62 NSCLC, -81.1% (active); in the test with NCI-H460 lung, -71.5% (active); in the test on HOP-92 NSCLC, -68.1% (active). Further, the growth in the test with NCI-H522 lung was -86.4% (active); in the test with A549/ATCC NSCLC, -57.9% (active); in the test with 786-0 renal, -93.2% (active); with COLO 205 colon, -70.1% (active).
